# Measurements published in publication PMC7862700, “An all-to-all approach to the identification of sequence-specific readers for epigenetic DNA modifications on cytosine”.
# Molecular target: ETV5 (Homo sapiens, UniProt P41161 1-510)
# Test: DAPPL (digital affinity profiling via proximity ligation, sequencing); 10 mM Tris-HCl pH 7.5, 50 mM NaCl, 1 mM DTT, 4% glycerol, room temperature, 30 min; GST-TFs on glutathione beads, 16-mer random dsDNA library, 0.1% formaldehyde crosslink after washing; high values mean tight binding
# Settings: protein: recombinant; tags: N-terminal GST; dsDNA, one strand shown
# Summary of the method: (§1)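 After expression in yeast as GST fusions, human transcription factors were bound to glutathione beads, DNA-barcoded and mixed with a tag-only sample. The pools were incubated with 200 nmole of a 16-mer random double-stranded DNA library in Tris/NaCl/DTT/glycerol buffer (30 min, room temperature), washed and crosslinked with 0.1% formaldehyde. Proximity ligation with BsaI/T4 ligase ran for 1 h at 37 °C, before PCR amplification and sequencing on an Illumina NextSeq500. Binding signal is a hexamer's read frequency for a factor divided by its frequency for the tag-only sample.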
# ETV5, sequence (P41161 whole entry): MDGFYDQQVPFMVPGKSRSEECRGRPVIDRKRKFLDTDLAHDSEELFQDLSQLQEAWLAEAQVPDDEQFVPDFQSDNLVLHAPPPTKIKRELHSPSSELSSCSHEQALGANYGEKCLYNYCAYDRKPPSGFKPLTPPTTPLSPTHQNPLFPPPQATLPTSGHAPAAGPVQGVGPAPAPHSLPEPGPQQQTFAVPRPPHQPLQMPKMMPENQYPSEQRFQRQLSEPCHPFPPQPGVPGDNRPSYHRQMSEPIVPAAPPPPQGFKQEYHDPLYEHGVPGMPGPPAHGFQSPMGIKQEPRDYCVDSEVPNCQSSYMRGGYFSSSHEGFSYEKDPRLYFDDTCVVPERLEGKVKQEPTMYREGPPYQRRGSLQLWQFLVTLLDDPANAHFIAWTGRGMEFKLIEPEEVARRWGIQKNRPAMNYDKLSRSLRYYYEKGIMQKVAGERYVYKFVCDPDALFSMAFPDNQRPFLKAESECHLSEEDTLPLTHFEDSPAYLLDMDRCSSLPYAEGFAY
row,Sequence,binding signal
1,TTTTCC,"1.92 fold enrichment (6-mer frequency, TF over GST control)"
2,CGATTA,"1.08 fold enrichment (6-mer frequency, TF over GST control)"
3,TATTTT,"1.39 fold enrichment (6-mer frequency, TF over GST control)"
4,TCCTCG,"1.51 fold enrichment (6-mer frequency, TF over GST control)"
5,GTTGCT,"1.28 fold enrichment (6-mer frequency, TF over GST control)"
6,TCCGCC,"1.69 fold enrichment (6-mer frequency, TF over GST control)"
7,TCTCTG,"1.43 fold enrichment (6-mer frequency, TF over GST control)"
8,TTTAAC,"1.12 fold enrichment (6-mer frequency, TF over GST control)"
9,ATTGCA,"1.17 fold enrichment (6-mer frequency, TF over GST control)"
10,ACGTCT,"1.12 fold enrichment (6-mer frequency, TF over GST control)"
11,TCTACT,"1.39 fold enrichment (6-mer frequency, TF over GST control)"
12,TCATCC,"1.35 fold enrichment (6-mer frequency, TF over GST control)"
13,TATCGA,"1.29 fold enrichment (6-mer frequency, TF over GST control)"
14,CTACTC,"1.35 fold enrichment (6-mer frequency, TF over GST control)"
15,AATTAC,"1.28 fold enrichment (6-mer frequency, TF over GST control)"
16,TCTGGC,"1.11 fold enrichment (6-mer frequency, TF over GST control)"
17,CCCGAC,"1.31 fold enrichment (6-mer frequency, TF over GST control)"
18,CAAGAT,"1.1 fold enrichment (6-mer frequency, TF over GST control)"
19,TTAGCA,"1.15 fold enrichment (6-mer frequency, TF over GST control)"
20,CATTTG,"1.24 fold enrichment (6-mer frequency, TF over GST control)"

row,Sequence,binding signal
1,TCTTCT,"1.14 fold enrichment (6-mer frequency, TF over GST control)"
2,AATCCT,"1.43 fold enrichment (6-mer frequency, TF over GST control)"
3,CCCCCT,"1.29 fold enrichment (6-mer frequency, TF over GST control)"
4,ACATCC,"2.77 fold enrichment (6-mer frequency, TF over GST control)"
5,TTTTGT,"1.31 fold enrichment (6-mer frequency, TF over GST control)"
6,ACATAA,"1.13 fold enrichment (6-mer frequency, TF over GST control)"
7,TTCTCG,"1.29 fold enrichment (6-mer frequency, TF over GST control)"
8,AAATCT,"1.31 fold enrichment (6-mer frequency, TF over GST control)"
9,TTCTCC,"1.49 fold enrichment (6-mer frequency, TF over GST control)"
10,CTTGCG,"1.36 fold enrichment (6-mer frequency, TF over GST control)"
11,ACGTTC,"1.27 fold enrichment (6-mer frequency, TF over GST control)"
12,AATTAA,"1.29 fold enrichment (6-mer frequency, TF over GST control)"
13,GTTCCT,"1.91 fold enrichment (6-mer frequency, TF over GST control)"
14,ACTTAT,"1.32 fold enrichment (6-mer frequency, TF over GST control)"
15,AATTTA,"1.27 fold enrichment (6-mer frequency, TF over GST control)"
16,CACGAT,"1.26 fold enrichment (6-mer frequency, TF over GST control)"
17,CTCTCT,"1.57 fold enrichment (6-mer frequency, TF over GST control)"
18,GCCTAC,"1.16 fold enrichment (6-mer frequency, TF over GST control)"
19,GCCTCG,"1.33 fold enrichment (6-mer frequency, TF over GST control)"
20,AACTAG,"1.15 fold enrichment (6-mer frequency, TF over GST control)"

# Molecular target: HSF1 (Homo sapiens, UniProt Q00613 1-529)
# Sequence (Q00613 whole entry): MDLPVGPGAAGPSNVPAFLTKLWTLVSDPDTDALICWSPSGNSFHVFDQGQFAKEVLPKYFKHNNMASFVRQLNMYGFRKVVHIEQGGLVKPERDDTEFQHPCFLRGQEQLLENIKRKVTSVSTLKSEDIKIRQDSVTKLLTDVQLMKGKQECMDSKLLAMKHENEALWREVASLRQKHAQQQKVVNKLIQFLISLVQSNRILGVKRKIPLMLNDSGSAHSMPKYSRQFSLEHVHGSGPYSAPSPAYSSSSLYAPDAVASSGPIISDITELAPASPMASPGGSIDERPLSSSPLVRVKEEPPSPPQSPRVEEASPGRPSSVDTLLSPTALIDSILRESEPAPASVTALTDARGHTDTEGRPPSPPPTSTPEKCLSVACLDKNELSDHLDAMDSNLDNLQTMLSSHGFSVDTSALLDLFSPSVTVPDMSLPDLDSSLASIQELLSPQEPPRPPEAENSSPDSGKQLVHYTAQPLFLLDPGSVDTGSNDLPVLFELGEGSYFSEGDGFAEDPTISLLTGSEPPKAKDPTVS
# Test: as above
# Settings: protein: recombinant; tags: N-terminal GST; chain copies: 3; dsDNA, one strand shown
# Summary of the method: as §1
row,Sequence,binding signal
1,TTTTCC,"1.73 fold enrichment (6-mer frequency, TF over GST control)"
2,CGATTA,"2.19 fold enrichment (6-mer frequency, TF over GST control)"
3,TATTTT,"1.5 fold enrichment (6-mer frequency, TF over GST control)"
4,TCCTCG,"1.54 fold enrichment (6-mer frequency, TF over GST control)"
5,GTTGCT,"1.09 fold enrichment (6-mer frequency, TF over GST control)"
6,TCCGCC,"1.04 fold enrichment (6-mer frequency, TF over GST control)"
7,TCTCTG,"1.73 fold enrichment (6-mer frequency, TF over GST control)"
8,TTTAAC,"1.22 fold enrichment (6-mer frequency, TF over GST control)"
9,ATTGCA,"1.06 fold enrichment (6-mer frequency, TF over GST control)"
10,ACGTCT,"1.21 fold enrichment (6-mer frequency, TF over GST control)"
11,TCTACT,"1.51 fold enrichment (6-mer frequency, TF over GST control)"
12,TCATCC,"1.38 fold enrichment (6-mer frequency, TF over GST control)"
13,TATCGA,"1.83 fold enrichment (6-mer frequency, TF over GST control)"
14,CTACTC,"1.32 fold enrichment (6-mer frequency, TF over GST control)"
15,AATTAC,"1.43 fold enrichment (6-mer frequency, TF over GST control)"
16,TCTGGC,"1.89 fold enrichment (6-mer frequency, TF over GST control)"
17,CCCGAC,"1.19 fold enrichment (6-mer frequency, TF over GST control)"
18,CAAGAT,"1.18 fold enrichment (6-mer frequency, TF over GST control)"
19,TTAGCA,"1.7 fold enrichment (6-mer frequency, TF over GST control)"
20,CATTTG,"1.13 fold enrichment (6-mer frequency, TF over GST control)"

row,Sequence,binding signal
1,TCTTCT,"2.17 fold enrichment (6-mer frequency, TF over GST control)"
2,AATCCT,"2.25 fold enrichment (6-mer frequency, TF over GST control)"
3,CCCCCT,"1.02 fold enrichment (6-mer frequency, TF over GST control)"
4,ACATCC,"1.06 fold enrichment (6-mer frequency, TF over GST control)"
5,TTTTGT,"1.27 fold enrichment (6-mer frequency, TF over GST control)"
6,ACATAA,"1.2 fold enrichment (6-mer frequency, TF over GST control)"
7,TTCTCG,"4.96 fold enrichment (6-mer frequency, TF over GST control)"
8,AAATCT,"1.75 fold enrichment (6-mer frequency, TF over GST control)"
9,TTCTCC,"1.98 fold enrichment (6-mer frequency, TF over GST control)"
10,CTTGCG,"1.26 fold enrichment (6-mer frequency, TF over GST control)"
11,ACGTTC,"1.94 fold enrichment (6-mer frequency, TF over GST control)"
12,AATTAA,"1.74 fold enrichment (6-mer frequency, TF over GST control)"
13,GTTCCT,"1.43 fold enrichment (6-mer frequency, TF over GST control)"
14,ACTTAT,"1.73 fold enrichment (6-mer frequency, TF over GST control)"
15,AATTTA,"1.44 fold enrichment (6-mer frequency, TF over GST control)"
16,CACGAT,"1.27 fold enrichment (6-mer frequency, TF over GST control)"
17,CTCTCT,"1.69 fold enrichment (6-mer frequency, TF over GST control)"
18,GCCTAC,"1.01 fold enrichment (6-mer frequency, TF over GST control)"
19,GCCTCG,"1.31 fold enrichment (6-mer frequency, TF over GST control)"
20,AACTAG,"1.37 fold enrichment (6-mer frequency, TF over GST control)"

# Molecular target: T1, SPIC (Homo sapiens, UniProt Q8N5J4 1-248)
# T1 sequence: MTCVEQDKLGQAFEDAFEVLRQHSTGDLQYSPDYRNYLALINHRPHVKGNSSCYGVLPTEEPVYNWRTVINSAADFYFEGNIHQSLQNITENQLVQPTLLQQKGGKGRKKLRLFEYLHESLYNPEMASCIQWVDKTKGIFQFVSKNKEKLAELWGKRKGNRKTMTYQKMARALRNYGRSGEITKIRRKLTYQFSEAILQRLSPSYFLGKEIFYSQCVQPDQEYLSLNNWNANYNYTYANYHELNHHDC
# Test: as above
# Settings: protein: recombinant; tags: N-terminal GST; dsDNA, one strand shown
# Summary of the method: as §1
row,Sequence,binding signal
1,TTTTCC,"1.72 fold enrichment (6-mer frequency, TF over GST control)"
2,CGATTA,"1.12 fold enrichment (6-mer frequency, TF over GST control)"
3,TATTTT,"1.42 fold enrichment (6-mer frequency, TF over GST control)"
4,TCCTCG,"1.45 fold enrichment (6-mer frequency, TF over GST control)"
5,GTTGCT,"1.28 fold enrichment (6-mer frequency, TF over GST control)"
6,TCCGCC,"1.69 fold enrichment (6-mer frequency, TF over GST control)"
7,TCTCTG,"1.59 fold enrichment (6-mer frequency, TF over GST control)"
8,TTTAAC,"1.23 fold enrichment (6-mer frequency, TF over GST control)"
9,ATTGCA,"1.1 fold enrichment (6-mer frequency, TF over GST control)"
10,ACGTCT,"1.17 fold enrichment (6-mer frequency, TF over GST control)"
11,TCTACT,"1.51 fold enrichment (6-mer frequency, TF over GST control)"
12,TCATCC,"1.39 fold enrichment (6-mer frequency, TF over GST control)"
13,TATCGA,"1.28 fold enrichment (6-mer frequency, TF over GST control)"
14,CTACTC,"1.21 fold enrichment (6-mer frequency, TF over GST control)"
15,AATTAC,"1.33 fold enrichment (6-mer frequency, TF over GST control)"
16,TCTGGC,"1.38 fold enrichment (6-mer frequency, TF over GST control)"
17,CCCGAC,"1.53 fold enrichment (6-mer frequency, TF over GST control)"
18,CAAGAT,"1.14 fold enrichment (6-mer frequency, TF over GST control)"
19,TTAGCA,"1.22 fold enrichment (6-mer frequency, TF over GST control)"
20,CATTTG,"1.15 fold enrichment (6-mer frequency, TF over GST control)"

row,Sequence,binding signal
1,TCTTCT,"1.31 fold enrichment (6-mer frequency, TF over GST control)"
2,AATCCT,"1.3 fold enrichment (6-mer frequency, TF over GST control)"
3,CCCCCT,"1.31 fold enrichment (6-mer frequency, TF over GST control)"
4,ACATCC,"2.43 fold enrichment (6-mer frequency, TF over GST control)"
5,TTTTGT,"1.2 fold enrichment (6-mer frequency, TF over GST control)"
6,ACATAA,"1.19 fold enrichment (6-mer frequency, TF over GST control)"
7,TTCTCG,"1.32 fold enrichment (6-mer frequency, TF over GST control)"
8,AAATCT,"1.39 fold enrichment (6-mer frequency, TF over GST control)"
9,TTCTCC,"1.37 fold enrichment (6-mer frequency, TF over GST control)"
10,CTTGCG,"1.3 fold enrichment (6-mer frequency, TF over GST control)"
11,ACGTTC,"1.21 fold enrichment (6-mer frequency, TF over GST control)"
12,AATTAA,"1.24 fold enrichment (6-mer frequency, TF over GST control)"
13,GTTCCT,"1.96 fold enrichment (6-mer frequency, TF over GST control)"
14,ACTTAT,"1.5 fold enrichment (6-mer frequency, TF over GST control)"
15,AATTTA,"1.21 fold enrichment (6-mer frequency, TF over GST control)"
16,CACGAT,"1.55 fold enrichment (6-mer frequency, TF over GST control)"
17,CTCTCT,"1.77 fold enrichment (6-mer frequency, TF over GST control)"
18,GCCTAC,"1.37 fold enrichment (6-mer frequency, TF over GST control)"
19,GCCTCG,"1.07 fold enrichment (6-mer frequency, TF over GST control)"
20,AACTAG,"1.2 fold enrichment (6-mer frequency, TF over GST control)"
